# Key:
# Assay in all cases: DAPPL (digital affinity profiling via proximity ligation, sequencing); 10 mM Tris-HCl pH 7.5, 50 mM NaCl, 1 mM DTT, 4% glycerol, room temperature, 30 min; GST-TFs on glutathione beads, 16-mer random dsDNA library, 0.1% formaldehyde crosslink after washing; high values mean tight binding
# FLI1 = target: T1, FLI1 (Homo sapiens, UniProt Q01543 1-452); details: protein: recombinant; tags: N-terminal GST; dsDNA, one strand shown
# T1 sequence: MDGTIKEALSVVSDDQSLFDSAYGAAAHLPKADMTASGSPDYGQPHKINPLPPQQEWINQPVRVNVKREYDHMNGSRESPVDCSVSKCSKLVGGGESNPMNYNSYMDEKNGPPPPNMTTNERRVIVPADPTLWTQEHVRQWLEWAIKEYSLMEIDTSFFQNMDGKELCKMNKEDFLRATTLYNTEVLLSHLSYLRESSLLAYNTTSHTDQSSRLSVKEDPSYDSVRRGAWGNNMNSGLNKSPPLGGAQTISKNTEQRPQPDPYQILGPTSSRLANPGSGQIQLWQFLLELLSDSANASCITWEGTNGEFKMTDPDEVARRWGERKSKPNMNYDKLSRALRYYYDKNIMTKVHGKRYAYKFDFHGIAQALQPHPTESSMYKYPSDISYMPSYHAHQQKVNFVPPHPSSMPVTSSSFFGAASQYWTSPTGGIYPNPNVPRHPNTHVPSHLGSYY
# In short: (§1)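 Pools of DNA-barcoded human transcription factors, expressed in yeast as GST fusions on glutathione beads and combined with a tag-only sample, were incubated with 200 nmole of a 16-mer random double-stranded DNA library. Incubation took 30 min at room temperature in Tris/NaCl/DTT/glycerol buffer and was followed by washing, 0.1% formaldehyde crosslinking, proximity ligation (BsaI/T4 ligase, 1 h, 37 °C), PCR amplification and sequencing on an Illumina NextSeq500. Binding signal is the ratio of a hexamer's read frequency for a factor to its frequency for the tag-only sample.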
# ELK1 = target: T2, ELK1 (Homo sapiens, UniProt P19419 1-428); details: protein: recombinant; tags: N-terminal GST; dsDNA, one strand shown
# T2 sequence: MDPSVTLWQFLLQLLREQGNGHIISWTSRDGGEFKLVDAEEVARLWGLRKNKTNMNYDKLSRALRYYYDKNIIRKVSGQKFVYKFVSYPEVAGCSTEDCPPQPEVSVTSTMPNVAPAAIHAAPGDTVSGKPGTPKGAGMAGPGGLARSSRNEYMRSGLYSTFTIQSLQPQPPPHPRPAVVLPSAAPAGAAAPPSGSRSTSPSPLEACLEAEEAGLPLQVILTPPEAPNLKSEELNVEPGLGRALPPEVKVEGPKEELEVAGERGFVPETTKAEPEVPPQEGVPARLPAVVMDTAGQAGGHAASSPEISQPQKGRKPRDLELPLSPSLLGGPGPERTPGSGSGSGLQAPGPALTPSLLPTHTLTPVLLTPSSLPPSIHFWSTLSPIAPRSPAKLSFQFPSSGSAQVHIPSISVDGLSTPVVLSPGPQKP
# In short: as §1
# GABPA = target: T3, GABPA (Homo sapiens, UniProt Q06546 1-454); details: protein: recombinant; tags: N-terminal GST; dsDNA, one strand shown
# T3 sequence: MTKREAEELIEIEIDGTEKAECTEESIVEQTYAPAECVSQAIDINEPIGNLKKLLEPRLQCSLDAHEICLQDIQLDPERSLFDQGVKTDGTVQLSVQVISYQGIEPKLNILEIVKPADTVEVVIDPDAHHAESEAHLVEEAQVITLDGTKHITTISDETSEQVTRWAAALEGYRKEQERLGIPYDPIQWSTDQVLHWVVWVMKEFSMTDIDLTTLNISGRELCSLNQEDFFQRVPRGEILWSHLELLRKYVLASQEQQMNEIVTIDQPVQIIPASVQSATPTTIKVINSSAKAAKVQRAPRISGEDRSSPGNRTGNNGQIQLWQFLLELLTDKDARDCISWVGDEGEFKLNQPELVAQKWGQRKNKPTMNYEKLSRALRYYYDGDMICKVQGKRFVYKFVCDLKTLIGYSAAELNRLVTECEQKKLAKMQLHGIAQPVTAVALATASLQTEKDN
# In short: as §1
# ERG = target: T4, ERG (Homo sapiens, UniProt P11308 1-479); details: protein: recombinant; tags: N-terminal GST; dsDNA, one strand shown
# T4 sequence: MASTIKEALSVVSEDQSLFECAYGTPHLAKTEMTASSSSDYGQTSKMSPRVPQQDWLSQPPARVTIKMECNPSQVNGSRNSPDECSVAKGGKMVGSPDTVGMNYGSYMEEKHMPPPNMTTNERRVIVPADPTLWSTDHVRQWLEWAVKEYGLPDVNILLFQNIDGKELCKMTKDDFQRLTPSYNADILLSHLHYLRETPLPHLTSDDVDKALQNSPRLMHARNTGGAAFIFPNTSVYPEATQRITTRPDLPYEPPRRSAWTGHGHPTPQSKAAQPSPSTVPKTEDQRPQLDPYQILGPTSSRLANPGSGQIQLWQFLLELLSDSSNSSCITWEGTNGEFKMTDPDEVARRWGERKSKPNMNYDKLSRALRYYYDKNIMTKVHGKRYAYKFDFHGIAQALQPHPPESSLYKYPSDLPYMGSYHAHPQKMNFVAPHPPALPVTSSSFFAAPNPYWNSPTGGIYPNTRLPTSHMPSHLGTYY
# In short: as §1
# ELF1 = ELF1 (Homo sapiens, UniProt P32519 1-619); details: protein: recombinant; tags: N-terminal GST; dsDNA, one strand shown
# Chain of ELF1 (P32519 whole entry): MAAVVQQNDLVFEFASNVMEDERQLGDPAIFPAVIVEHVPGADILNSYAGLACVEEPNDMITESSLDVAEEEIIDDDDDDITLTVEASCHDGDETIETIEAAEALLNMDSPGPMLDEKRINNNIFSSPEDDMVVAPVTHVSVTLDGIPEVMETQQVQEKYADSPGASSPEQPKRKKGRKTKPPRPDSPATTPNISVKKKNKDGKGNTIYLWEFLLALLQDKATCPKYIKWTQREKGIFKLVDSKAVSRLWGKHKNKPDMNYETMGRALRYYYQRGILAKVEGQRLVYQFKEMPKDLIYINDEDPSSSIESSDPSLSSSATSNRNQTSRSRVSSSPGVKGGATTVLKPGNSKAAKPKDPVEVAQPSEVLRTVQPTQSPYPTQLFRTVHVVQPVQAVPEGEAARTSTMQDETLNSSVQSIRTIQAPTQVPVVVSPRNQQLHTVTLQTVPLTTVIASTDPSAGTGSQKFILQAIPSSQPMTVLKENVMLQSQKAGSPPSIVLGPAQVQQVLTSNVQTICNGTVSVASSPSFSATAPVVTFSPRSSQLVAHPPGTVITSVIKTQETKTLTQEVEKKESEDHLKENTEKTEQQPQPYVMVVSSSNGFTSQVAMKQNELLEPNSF
# In short: as §1
# EHF = target: T5, EHF (Homo sapiens, UniProt Q9NZC4 1-300); details: protein: recombinant; tags: N-terminal GST; dsDNA, one strand shown
# T5 sequence: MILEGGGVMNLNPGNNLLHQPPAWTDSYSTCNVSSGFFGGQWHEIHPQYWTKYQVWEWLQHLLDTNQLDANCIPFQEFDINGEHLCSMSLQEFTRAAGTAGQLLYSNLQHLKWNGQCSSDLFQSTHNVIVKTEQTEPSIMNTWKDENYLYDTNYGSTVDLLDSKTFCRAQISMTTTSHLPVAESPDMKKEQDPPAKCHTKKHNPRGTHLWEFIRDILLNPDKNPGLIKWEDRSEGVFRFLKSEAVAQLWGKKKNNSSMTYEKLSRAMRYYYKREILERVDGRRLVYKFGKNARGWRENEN
# In short: as §1
# SPI1 = SPI1 (Homo sapiens, UniProt P17947 1-270); details: protein: recombinant; tags: N-terminal GST; dsDNA, one strand shown
# In short: as §1
# SPIB = SPIB (Homo sapiens, UniProt Q01892 1-262); details: protein: recombinant; tags: N-terminal GST; dsDNA, one strand shown
# Chain of SPIB (Q01892 whole entry): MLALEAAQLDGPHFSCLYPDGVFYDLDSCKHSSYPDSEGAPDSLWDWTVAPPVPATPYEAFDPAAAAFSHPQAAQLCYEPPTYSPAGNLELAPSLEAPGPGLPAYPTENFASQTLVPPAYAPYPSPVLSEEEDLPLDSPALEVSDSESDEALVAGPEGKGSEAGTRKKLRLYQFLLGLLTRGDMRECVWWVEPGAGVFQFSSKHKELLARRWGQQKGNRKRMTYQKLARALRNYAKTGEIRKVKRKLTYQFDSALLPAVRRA
# In short: as §1
# ELK3 = target: T6, ELK3 (Homo sapiens, UniProt P41970 1-407); details: protein: recombinant; tags: N-terminal GST; dsDNA, one strand shown
# T6 sequence: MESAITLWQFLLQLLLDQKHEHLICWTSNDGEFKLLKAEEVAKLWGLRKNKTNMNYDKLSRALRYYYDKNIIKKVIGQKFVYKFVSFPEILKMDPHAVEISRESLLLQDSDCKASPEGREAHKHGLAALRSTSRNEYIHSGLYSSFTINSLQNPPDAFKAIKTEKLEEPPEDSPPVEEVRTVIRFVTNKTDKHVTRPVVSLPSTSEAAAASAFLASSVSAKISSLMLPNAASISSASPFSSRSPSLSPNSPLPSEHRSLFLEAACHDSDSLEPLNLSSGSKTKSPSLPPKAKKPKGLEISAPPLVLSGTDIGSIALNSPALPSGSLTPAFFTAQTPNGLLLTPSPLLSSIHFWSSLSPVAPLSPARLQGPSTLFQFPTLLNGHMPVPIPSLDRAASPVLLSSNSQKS
# In short: as §1
# FEV = target: T7, FEV (Homo sapiens, UniProt Q99581 1-238); details: protein: recombinant; tags: N-terminal GST; dsDNA, one strand shown
# T7 sequence: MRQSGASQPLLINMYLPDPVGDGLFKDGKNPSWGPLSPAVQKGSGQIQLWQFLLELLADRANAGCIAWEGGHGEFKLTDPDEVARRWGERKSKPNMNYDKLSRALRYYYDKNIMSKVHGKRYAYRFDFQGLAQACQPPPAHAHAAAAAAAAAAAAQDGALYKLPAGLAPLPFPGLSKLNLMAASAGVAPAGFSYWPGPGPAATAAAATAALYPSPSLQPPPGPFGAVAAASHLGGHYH
# In short: as §1
# ETV5 = ETV5 (Homo sapiens, UniProt P41161 1-510); details: protein: recombinant; tags: N-terminal GST; dsDNA, one strand shown
# Chain of ETV5 (P41161 whole entry): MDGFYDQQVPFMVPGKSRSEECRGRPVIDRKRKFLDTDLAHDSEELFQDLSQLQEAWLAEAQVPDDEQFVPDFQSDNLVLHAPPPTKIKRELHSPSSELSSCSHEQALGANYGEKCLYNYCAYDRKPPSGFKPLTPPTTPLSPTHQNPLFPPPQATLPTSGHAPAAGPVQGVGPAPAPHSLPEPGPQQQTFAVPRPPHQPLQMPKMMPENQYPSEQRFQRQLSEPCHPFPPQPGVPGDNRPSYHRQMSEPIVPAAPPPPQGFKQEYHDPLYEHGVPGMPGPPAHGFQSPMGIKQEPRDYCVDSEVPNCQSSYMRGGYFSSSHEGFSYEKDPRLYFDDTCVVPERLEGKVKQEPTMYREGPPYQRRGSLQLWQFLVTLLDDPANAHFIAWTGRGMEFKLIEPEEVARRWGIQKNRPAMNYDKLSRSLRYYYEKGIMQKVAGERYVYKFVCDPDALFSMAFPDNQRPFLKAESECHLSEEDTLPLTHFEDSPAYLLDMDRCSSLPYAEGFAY
# In short: as §1
# HSF1 = HSF1 (Homo sapiens, UniProt Q00613 1-529); details: protein: recombinant; tags: N-terminal GST; chain copies: 3; dsDNA, one strand shown
# Chain of HSF1 (Q00613 whole entry): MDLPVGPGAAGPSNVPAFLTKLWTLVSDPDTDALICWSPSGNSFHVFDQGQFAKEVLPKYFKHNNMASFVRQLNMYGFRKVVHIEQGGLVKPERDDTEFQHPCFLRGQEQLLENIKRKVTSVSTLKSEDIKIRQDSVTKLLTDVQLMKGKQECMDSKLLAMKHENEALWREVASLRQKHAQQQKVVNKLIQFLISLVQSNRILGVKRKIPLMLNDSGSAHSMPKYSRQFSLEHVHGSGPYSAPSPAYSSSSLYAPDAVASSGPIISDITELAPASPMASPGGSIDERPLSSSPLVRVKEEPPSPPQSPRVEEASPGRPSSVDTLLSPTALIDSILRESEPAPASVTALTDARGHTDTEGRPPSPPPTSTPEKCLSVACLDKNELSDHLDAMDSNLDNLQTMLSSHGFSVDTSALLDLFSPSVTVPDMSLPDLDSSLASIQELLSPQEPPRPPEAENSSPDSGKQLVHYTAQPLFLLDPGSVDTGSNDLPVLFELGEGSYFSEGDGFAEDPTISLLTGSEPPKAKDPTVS
# In short: as §1
# SPIC = target: T8, SPIC (Homo sapiens, UniProt Q8N5J4 1-248); details: protein: recombinant; tags: N-terminal GST; dsDNA, one strand shown
# T8 sequence: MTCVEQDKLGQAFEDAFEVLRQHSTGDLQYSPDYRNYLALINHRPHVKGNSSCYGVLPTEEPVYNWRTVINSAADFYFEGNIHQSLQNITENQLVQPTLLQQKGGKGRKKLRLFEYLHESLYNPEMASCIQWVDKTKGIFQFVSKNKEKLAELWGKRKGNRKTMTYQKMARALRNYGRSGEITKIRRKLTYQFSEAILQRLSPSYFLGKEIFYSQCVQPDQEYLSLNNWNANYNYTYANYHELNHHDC
# In short: as §1
# ELF4 = ELF4 (Homo sapiens, UniProt Q99607 1-663); details: protein: recombinant; tags: N-terminal GST; dsDNA, one strand shown
# Chain of ELF4 (Q99607 whole entry): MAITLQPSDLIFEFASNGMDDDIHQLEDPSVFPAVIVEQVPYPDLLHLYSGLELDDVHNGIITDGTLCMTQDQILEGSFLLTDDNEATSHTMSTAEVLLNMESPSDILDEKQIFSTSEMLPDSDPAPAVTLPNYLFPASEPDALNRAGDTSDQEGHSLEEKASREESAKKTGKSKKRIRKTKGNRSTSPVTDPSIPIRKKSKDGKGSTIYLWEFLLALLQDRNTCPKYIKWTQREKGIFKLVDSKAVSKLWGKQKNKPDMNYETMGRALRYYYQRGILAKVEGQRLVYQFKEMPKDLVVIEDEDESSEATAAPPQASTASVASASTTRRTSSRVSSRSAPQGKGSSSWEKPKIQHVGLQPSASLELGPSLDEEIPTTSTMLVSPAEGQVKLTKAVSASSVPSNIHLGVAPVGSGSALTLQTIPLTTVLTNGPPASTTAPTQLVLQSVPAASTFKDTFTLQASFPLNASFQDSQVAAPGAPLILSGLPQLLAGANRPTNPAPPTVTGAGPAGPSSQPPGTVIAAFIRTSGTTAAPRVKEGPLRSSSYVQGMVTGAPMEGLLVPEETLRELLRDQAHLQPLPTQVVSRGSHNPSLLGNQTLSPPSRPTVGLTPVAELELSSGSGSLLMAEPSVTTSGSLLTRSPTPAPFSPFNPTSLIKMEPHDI
# In short: as §1
# ELK4 = target: T9, ELK4 (Homo sapiens, UniProt P28324-2 1-405); details: protein: recombinant; tags: N-terminal GST; dsDNA, one strand shown
# T9 sequence: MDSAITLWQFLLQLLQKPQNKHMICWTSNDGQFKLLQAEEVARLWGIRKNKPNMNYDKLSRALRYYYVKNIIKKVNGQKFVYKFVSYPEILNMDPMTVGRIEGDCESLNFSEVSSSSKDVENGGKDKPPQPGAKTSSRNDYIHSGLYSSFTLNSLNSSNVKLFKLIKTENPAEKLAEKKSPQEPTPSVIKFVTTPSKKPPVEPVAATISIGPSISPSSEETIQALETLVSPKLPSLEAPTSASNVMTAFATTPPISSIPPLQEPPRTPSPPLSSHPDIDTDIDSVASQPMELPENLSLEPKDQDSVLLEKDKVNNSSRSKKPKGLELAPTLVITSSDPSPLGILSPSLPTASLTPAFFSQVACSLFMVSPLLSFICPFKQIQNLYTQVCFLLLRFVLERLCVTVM
# In short: as §1
# ETV2 = target: T10, ETV2 (Homo sapiens, UniProt O00321 1-342); details: protein: recombinant; tags: N-terminal GST; dsDNA, one strand shown
# T10 sequence: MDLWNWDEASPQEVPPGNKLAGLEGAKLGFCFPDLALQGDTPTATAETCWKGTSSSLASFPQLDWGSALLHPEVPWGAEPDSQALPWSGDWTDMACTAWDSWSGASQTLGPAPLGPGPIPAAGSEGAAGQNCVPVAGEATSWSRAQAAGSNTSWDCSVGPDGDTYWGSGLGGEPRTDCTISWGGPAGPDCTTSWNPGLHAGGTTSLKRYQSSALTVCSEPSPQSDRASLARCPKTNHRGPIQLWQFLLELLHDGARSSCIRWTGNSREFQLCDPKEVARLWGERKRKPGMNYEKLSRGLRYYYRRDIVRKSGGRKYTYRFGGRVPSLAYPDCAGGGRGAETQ
# In short: as §1
# ELF3 = target: T11, ELF3 (Homo sapiens, UniProt P78545 1-371); details: protein: recombinant; tags: N-terminal GST; dsDNA, one strand shown
# T11 sequence: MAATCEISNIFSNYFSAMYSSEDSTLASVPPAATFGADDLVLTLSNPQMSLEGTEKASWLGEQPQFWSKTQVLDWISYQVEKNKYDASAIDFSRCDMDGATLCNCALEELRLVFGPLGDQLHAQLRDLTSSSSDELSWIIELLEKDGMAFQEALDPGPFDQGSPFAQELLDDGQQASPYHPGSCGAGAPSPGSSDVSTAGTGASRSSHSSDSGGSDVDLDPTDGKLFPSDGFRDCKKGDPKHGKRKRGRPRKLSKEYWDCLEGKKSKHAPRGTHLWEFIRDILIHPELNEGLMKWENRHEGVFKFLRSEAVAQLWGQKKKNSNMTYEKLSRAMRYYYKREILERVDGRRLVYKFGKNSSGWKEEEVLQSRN
# In short: as §1
# CRX = CRX (Homo sapiens, UniProt O43186 1-299); details: protein: recombinant; tags: N-terminal GST; dsDNA, one strand shown
# Chain of CRX (O43186 whole entry): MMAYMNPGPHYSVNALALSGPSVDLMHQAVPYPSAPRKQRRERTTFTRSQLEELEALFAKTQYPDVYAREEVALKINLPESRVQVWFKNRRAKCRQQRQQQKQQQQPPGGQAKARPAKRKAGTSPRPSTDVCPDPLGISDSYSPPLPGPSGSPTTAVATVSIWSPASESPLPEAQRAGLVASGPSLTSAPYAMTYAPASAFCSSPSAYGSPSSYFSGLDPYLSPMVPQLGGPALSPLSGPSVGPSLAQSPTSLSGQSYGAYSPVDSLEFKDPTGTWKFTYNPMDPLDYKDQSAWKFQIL
# In short: as §1
# ETV1 = ETV1 (Homo sapiens, UniProt P50549 1-477); details: protein: recombinant; tags: N-terminal GST; dsDNA, one strand shown
# Chain of ETV1 (P50549 whole entry): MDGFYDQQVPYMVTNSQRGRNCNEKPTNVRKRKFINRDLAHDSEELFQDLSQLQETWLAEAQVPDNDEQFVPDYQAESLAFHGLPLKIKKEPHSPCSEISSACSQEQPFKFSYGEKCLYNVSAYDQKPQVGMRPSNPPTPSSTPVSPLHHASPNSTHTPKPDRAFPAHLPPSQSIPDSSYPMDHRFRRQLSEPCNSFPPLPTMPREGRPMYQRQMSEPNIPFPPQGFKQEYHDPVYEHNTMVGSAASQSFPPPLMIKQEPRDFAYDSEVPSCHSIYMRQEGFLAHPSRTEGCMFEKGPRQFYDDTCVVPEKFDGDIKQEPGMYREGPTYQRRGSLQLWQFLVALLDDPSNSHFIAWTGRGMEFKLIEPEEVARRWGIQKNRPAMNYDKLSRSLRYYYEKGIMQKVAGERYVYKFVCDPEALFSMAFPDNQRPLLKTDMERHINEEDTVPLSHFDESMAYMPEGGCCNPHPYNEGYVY
# In short: as §1
sequence,measurement,setting,value
CTTAGA,binding signal,FLI1,"1.13 fold enrichment (6-mer frequency, TF over GST control)"
same,binding signal,ELK1,"1.11 fold enrichment (6-mer frequency, TF over GST control)"
same,binding signal,GABPA,"1.17 fold enrichment (6-mer frequency, TF over GST control)"
same,binding signal,ERG,"1.09 fold enrichment (6-mer frequency, TF over GST control)"
same,binding signal,ELF1,"1.08 fold enrichment (6-mer frequency, TF over GST control)"
same,binding signal,EHF,"1.1 fold enrichment (6-mer frequency, TF over GST control)"
same,binding signal,SPI1,"1.11 fold enrichment (6-mer frequency, TF over GST control)"
same,binding signal,SPIB,"1.11 fold enrichment (6-mer frequency, TF over GST control)"
same,binding signal,ELK3,"1.02 fold enrichment (6-mer frequency, TF over GST control)"
same,binding signal,FEV,"1.15 fold enrichment (6-mer frequency, TF over GST control)"
same,binding signal,ETV5,"1.06 fold enrichment (6-mer frequency, TF over GST control)"
same,binding signal,HSF1,"1.53 fold enrichment (6-mer frequency, TF over GST control)"
same,binding signal,SPIC,"1.27 fold enrichment (6-mer frequency, TF over GST control)"
same,binding signal,ELF4,"1.09 fold enrichment (6-mer frequency, TF over GST control)"
same,binding signal,ELK4,"1.24 fold enrichment (6-mer frequency, TF over GST control)"
same,binding signal,ETV2,"1.15 fold enrichment (6-mer frequency, TF over GST control)"
same,binding signal,ELF3,"1.07 fold enrichment (6-mer frequency, TF over GST control)"
same,binding signal,CRX,"1.69 fold enrichment (6-mer frequency, TF over GST control)"
same,binding signal,ETV1,"1.14 fold enrichment (6-mer frequency, TF over GST control)"
